Assay results from PubChem BioAssay.
Where “and” joins values, the source holds several entries; their conditions need not be identical. Identical values can stand only once. For part of these data: Measured potencies and affinities stand elsewhere. A structure can be active in one record and inactive in another. Calls of active or inactive are those of the source. Unless noted, no rule for the calls is given here.

Columns and labels:
[1] = antimalarial activity against Dd2 strain (AID 2302;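 active = growth inhibition above 50% at the single 2 µM test dose, taken to imply half-maximal potency below 2 µM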;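 also: 0% = DMSO untreated growth and 100% = chloroquine plus artemisinin killed control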); conditions: P. falciparum Dd2 in RBCs, LDH growth readout, 72 h; at 2 µM; stronger effect = higher value
[2] = HepG2 cytotoxicity, primary screen, cytotoxicity control for P. falciparum antimalarial project, cell-based, ATP luminescence (AID 2303;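 active = inhibition above 50%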;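 also: 0% = DMSO wells and 100% = digitonin-killed cells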); conditions: HepG2 viability, 24-48 h, at 10 µM, stronger effect = higher value
[3] = target: L-lactate dehydrogenase (Plasmodium falciparum (isolate CDC / Honduras)) (UniProt Q27743); assay: PfLDH activity inhibition – cell lysate, 3D7 strain, counter-screen for P. falciparum growth inhibition project (AID 2304);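 also: 0% = vehicle and 100% = reference inhibitor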; conditions: P. falciparum 3D7 crude extract, LDH APAD/NBT absorbance; at 2 µM; stronger effect = higher value
[4] = inhibition of 3D7 malaria parasite growth – strain 3D7 (AID 2306);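 also: 0% = DMSO wells and 100% = chloroquine plus artemisinin control wells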; conditions: P. falciparum 3D7 erythrocytic growth, LDH absorbance, 72 h; at 2 µM; stronger effect = higher value
[5] = target: Calcium-dependent protein kinase 1 (Plasmodium falciparum (isolate 3D7)) (UniProt P62344); assay: PfCDPK1 kinase inhibitors, biochemical, TCAMS library (AID 1159585; cut-off not given, nearly all actives have IC50 up to about 0.98 µM;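 also: inhibitors leave more ATP so luminescence rises with inhibition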); conditions: recombinant PfCDPK1, Kinase-Glo ATP depletion luminescence
[6] = target: Plasmodium falciparum protein kinase 6 (PK6, PF3D7_1337100) (UniProt Q8IDW1); assay: PfPK6 kinase inhibitors, biochemical, TCAMS library (AID 1159586); conditions: recombinant PfPK6, Kinase-Glo ATP depletion luminescence
[7] = target: Protein kinase 7 (PK7), Plasmodium falciparum 3D7 (PF3D7_0213400) (UniProt Q7YTF7); assay: inhibition of Plasmodium PK7 catalytic activity – biochemical, TCAMS antimalarial set, Kinase-Glo luminescence (AID 1159587); conditions: recombinant PfPK7, Kinase-Glo ATP depletion luminescence
[8] = target: Calcium-dependent protein kinase 4 (Plasmodium falciparum (isolate 3D7)) (UniProt Q8IBS5); assay: PfCDPK4 kinase inhibitors, biochemical, TCAMS library (AID 1159588; cut-off not given, nearly all actives have IC50 up to about 0.91 µM); conditions: recombinant PfCDPK4, Kinase-Glo ATP depletion luminescence
Chain of Calcium-dependent protein kinase 4 (Plasmodium falciparum (isolate 3D7)) (Q8IBS5 whole entry, looked up): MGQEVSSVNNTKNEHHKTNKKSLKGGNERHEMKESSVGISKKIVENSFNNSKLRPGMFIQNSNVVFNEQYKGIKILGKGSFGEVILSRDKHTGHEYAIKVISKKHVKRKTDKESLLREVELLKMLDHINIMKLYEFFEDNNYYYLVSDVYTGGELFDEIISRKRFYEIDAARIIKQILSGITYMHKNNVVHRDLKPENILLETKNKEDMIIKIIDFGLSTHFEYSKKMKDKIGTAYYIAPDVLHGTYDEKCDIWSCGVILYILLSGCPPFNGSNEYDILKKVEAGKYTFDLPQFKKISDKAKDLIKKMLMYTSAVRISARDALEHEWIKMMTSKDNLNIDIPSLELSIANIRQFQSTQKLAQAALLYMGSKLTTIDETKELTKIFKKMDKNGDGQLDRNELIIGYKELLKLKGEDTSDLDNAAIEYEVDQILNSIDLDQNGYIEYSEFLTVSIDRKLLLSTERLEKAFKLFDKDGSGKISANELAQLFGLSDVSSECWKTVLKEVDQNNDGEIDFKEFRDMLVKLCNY

Chain of Calcium-dependent protein kinase 1 (Plasmodium falciparum (isolate 3D7)) (P62344 whole entry, looked up): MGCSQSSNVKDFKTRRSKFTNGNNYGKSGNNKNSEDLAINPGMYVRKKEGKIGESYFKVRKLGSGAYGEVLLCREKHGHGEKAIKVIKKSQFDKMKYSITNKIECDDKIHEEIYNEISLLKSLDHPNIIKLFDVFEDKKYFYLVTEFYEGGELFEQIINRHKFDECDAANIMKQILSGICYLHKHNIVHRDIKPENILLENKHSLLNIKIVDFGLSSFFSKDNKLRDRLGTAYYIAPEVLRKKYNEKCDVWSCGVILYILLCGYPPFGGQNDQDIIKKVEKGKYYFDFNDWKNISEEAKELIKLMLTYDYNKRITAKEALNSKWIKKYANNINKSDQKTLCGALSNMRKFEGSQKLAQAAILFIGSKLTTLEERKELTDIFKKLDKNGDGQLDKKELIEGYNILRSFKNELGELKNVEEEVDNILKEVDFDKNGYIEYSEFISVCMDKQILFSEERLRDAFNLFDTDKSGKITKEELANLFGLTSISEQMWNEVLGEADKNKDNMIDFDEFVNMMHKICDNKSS
Chain of Protein kinase 7 (PK7), Plasmodium falciparum 3D7 (PF3D7_0213400) (Q7YTF7 1-343): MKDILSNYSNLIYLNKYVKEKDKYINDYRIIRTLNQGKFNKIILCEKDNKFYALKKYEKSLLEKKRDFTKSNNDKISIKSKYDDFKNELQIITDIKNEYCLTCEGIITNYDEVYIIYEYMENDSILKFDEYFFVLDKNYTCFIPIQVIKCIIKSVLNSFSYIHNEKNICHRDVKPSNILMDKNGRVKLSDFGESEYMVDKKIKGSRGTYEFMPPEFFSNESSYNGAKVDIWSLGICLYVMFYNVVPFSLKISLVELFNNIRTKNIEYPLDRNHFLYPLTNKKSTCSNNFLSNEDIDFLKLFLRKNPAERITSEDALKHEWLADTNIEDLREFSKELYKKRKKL
Chain of Plasmodium falciparum protein kinase 6 (PK6, PF3D7_1337100) (Q8IDW1 1-305): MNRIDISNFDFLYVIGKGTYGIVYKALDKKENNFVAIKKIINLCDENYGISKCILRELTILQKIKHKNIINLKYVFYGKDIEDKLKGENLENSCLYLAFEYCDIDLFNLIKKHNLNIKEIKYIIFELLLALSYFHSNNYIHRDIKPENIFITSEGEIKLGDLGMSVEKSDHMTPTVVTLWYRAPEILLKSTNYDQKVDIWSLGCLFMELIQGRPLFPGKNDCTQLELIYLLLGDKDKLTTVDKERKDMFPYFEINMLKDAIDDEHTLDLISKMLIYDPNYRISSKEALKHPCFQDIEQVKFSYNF
Chain of L-lactate dehydrogenase (Plasmodium falciparum (isolate CDC / Honduras)) (Q27743 whole entry, looked up): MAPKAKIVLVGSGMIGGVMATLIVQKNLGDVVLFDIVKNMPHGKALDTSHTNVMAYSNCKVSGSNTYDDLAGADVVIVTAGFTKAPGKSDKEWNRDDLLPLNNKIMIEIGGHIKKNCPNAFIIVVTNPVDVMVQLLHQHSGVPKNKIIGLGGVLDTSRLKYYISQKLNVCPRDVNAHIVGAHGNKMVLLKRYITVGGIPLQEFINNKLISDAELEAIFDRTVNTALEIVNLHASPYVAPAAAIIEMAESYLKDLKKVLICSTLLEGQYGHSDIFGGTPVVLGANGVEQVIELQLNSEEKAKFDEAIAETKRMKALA

Row | Compound | growth inhibition [1] | inhibition [2] | inhibition [3] | growth inhibition [4] | outcome [5] | outcome [6] | outcome [7] | outcome [8]
1 | Cc1ccc(C)c(C=CC(=O)NC2CCC(CN3CCC(c4c[nH]c5ccccc45)CC3)CC2)c1 (stereo not drawn) | 55% (active) and 80% (active) | 38% (inactive) and 46% (inactive) | 3% (inactive) and 5% (inactive) | 101% (active) and 102% (active) | inactive | inactive | inactive | inactive
2 | COc1ccc(C2CNCc3c2cc(OC)c(OC)c3Cl)cc1 (stereo not drawn) | 3% (inactive) | 42% (inactive) | 2% (inactive) | 98% (active) | inactive | inactive | inactive | inactive
3 | CCCN(CC(=O)NCCc1ccccc1)c1ccc(C#N)c2ccccc12 | 39% (inactive) | 8% (inactive) | -5% (inactive) | 92% (active) | inactive | inactive | inactive | inactive
4 | CC1=C(C(=O)NC2CCC(CN3CCC(c4c[nH]c5ccccc45)CC3)CC2)Cc2ccccc21 (stereo not drawn) | 24% (inactive) and 15% (inactive) | 41% (inactive) and 37% (inactive) | 6% (inactive) and 7% (inactive) | 97% (active) and 99% (active) | inactive | inactive | inactive | inactive
5 | NC(=O)CN1CC=C(c2c[nH]c3ccc(Br)cc23)CC1 | 0% (inactive) | 30% (inactive) | -12% (inactive) | 83% (active) | inactive | inactive | inactive | inactive
6 | Cn1nc(-c2ccc(S(=O)(=O)N3CCC(CN4CCC(c5c[nH]c6ccccc56)CC4)CC3)s2)cc1C(F)(F)F | 48% (inactive) | 16% (inactive) | -6% (inactive) | 93% (active) | inactive | inactive | inactive | inactive
7 | N#Cc1ccc(N(CCCO)Cc2ccccc2C(F)(F)F)cc1C(F)(F)F | 23% (inactive) | 7% (inactive) | -5% (inactive) | 91% (active) | inactive | inactive | inactive | inactive
8 | COc1cc(NC(=O)c2nn(CCCN3CCC4(CC3)C(=O)NCN4c3ccccc3)cc2-c2ccc(Cl)c(Cl)c2)cc(OC)c1OC | 75% (active) | -4% (inactive) | 1% (inactive) | 97% (active) | inactive | inactive | inactive | inactive
9 | CC[C@H]1CN2CC[C@H]1C[C@@H]2[C@H](O)c1ccnc2ccc(O)cc12 | -4% (inactive) | -3% (inactive) | -2% (inactive) | 94% (active) | inactive | inactive | inactive | inactive
10 | CC[C@@]1(O)C(=O)OCc2c1cc1n(c2=O)Cc2c-1nc1cc3c(cc1c2CN1CCOCC1)OCO3 | 80% (active) | 81% (active) | 4% (inactive) | 89% (active) | inactive | inactive | inactive | inactive
11 | CO[C@@H]1C[C@@H](C(=O)Nc2ccccc2)N(c2ccc(C#N)c3ccccc23)C1 | 100% (active) | 7% (inactive) | 6% (inactive) | 98% (active) | inactive | inactive | inactive | inactive
12 | O=C(/C=C/c1ccccc1Cl)NC1CCC(CN2[C@@H]3CC[C@H]2CC(c2c[nH]c4ccccc24)C3)CC1 (stereo partly drawn) | 98% (active) | 56% (active) | 3% (inactive) | 102% (active) | inactive | inactive | inactive | inactive
13 | CCCCCCCn1c(=O)c(C(=O)Nc2c(C)cccc2C)c(O)c2ccccc21 | 42% (inactive) | 6% (inactive) | -2% (inactive) | 90% (active) | inactive | inactive | inactive | inactive
14 | CCOC(=O)c1ccc(CC(C)NCC(O)c2cccc(C(F)(F)F)c2)cc1 (stereo not drawn) | 98% (active) | 5% (inactive) | -9% (inactive) | 100% (active) | inactive | inactive | inactive | inactive
15 | CC(Cc1ccc(NC(=O)[C@@H](C)NCCc2cccc(Cl)c2)cc1)NCCc1cccc(Cl)c1 (stereo partly drawn) | 54% (active) | 99% (active) | -1% (inactive) | 99% (active) | inactive | inactive | inactive | inactive
16 | CC[C@H]1CN2CC[C@@H]1C[C@@H]2[C@@H](O)c1cc(-c2ccc(F)cc2)nc2ccc(OC)cc12 | 64% (active) | 18% (inactive) | -4% (inactive) | 98% (active) | inactive | inactive | inactive | inactive
17 | CC[C@H]1CN2CC[C@@H]1C[C@H]2[C@H](O)c1cc(-c2ccc(Cl)c(Cl)c2)nc2ccc(O)cc12 | 99% (active) | -8% (inactive) | -1% (inactive) | 98% (active) | inactive | inactive | inactive | inactive
18 | COCC(=O)N(Cc1cccc(-c2ccc(CNCCc3ccccc3)cc2)c1)C1CCN(Cc2ccccc2)CC1 | 45% (inactive) | 44% (inactive) | 4% (inactive) | 93% (active) | inactive | inactive | inactive | inactive

Row | Compound | growth inhibition [1] | inhibition [2] | inhibition [3] | growth inhibition [4] | outcome [5] | outcome [6] | outcome [7] | outcome [8]
19 | O=C(/C=C/c1c(Cl)cccc1Cl)NC1CCC(CN2CCC(c3c[nH]c4ccccc34)CC2)CC1 (stereo not drawn) | 42% (inactive) and 21% (inactive) | 54% (active) and 39% (inactive) | -4% (inactive) and 4% (inactive) | 93% (active) and 100% (active) | inactive | inactive | inactive | inactive
20 | O=C(/C=C/c1ccc(Cl)c(Cl)c1)NC1CCC(CN2CC[C@H](c3c[nH]c4ccccc34)[C@@H](O)C2)CC1 (stereo partly drawn) | 87% (active) | 30% (inactive) | -7% (inactive) | 101% (active) | inactive | inactive | inactive | inactive
21 | Cc1cc2cc(CNCCc3ccccc3Br)ccc2nc1N | 91% (active) | 31% (inactive) | -1% (inactive) | 98% (active) | inactive | inactive | inactive | inactive
22 | CC(C)CNCc1ccc(-c2cccc(CN(C(=O)NC3CCCCC3)C3CCN(Cc4ccccc4)CC3)c2)cc1 | 88% (active) | 20% (inactive) | 2% (inactive) | 98% (active) | inactive | inactive | inactive | inactive
23 | N#Cc1c(F)cc(N2CCC(NCC[C@H](N)Cc3ccc(F)c(F)c3)CC2)cc1F | 26% (inactive) | 70% (active) | 4% (inactive) | 102% (active) | inactive | inactive | inactive | inactive
24 | N=c1c2c(n(Cc3ccc(Cl)cc3Cl)c3c1CCC3)CCCC2 | 73% (active) | -5% (inactive) | 3% (inactive) | 94% (active) | inactive | inactive | inactive | inactive
25 | O=c1c2ccccc2nc(C=Cc2ccc([N+](=O)[O-])cc2)n1-c1ccccn1 | 96% (active) | 5% (inactive) | -1% (inactive) | 98% (active) | inactive | inactive | inactive | inactive
26 | Cc1ccc(C[C@@H](C)NC[C@H](O)c2cccc(C(F)(F)F)c2)cc1 | 79% (active) and 97% (active) | 10% (inactive) and 6% (inactive) | -4% (inactive) and 1% (inactive) | 101% (active) and 99% (active) | inactive | inactive | inactive | inactive
27 | O=C(/C=C/c1ccc(Cl)cc1Cl)NC1CCC(CN2CCC(c3c[nH]c4ccccc34)CC2)CC1 (stereo not drawn) | 79% (active) | 37% (inactive) | 7% (inactive) | 101% (active) | inactive | inactive | inactive | inactive
28 | Oc1ccc(CN2CCN(CCOC(c3ccccc3)c3ccccc3)CC2)cc1Cl | 77% (active) | 7% (inactive) | 1% (inactive) | 98% (active) | inactive | inactive | inactive | inactive
29 | NCc1ccc(-c2ccccc2CN(C(=O)Nc2ccccc2)C2CCN(Cc3ccccc3)CC2)cc1 | 35% (inactive) | 36% (inactive) | 3% (inactive) | 100% (active) | inactive | inactive | inactive | inactive
30 | CC[C@H]1CN2CC[C@@H]1C[C@H]2[C@H](O)c1cc(N2CCC(c3ccccc3)CC2)nc2ccc(OC)cc12 | 98% (active) | 45% (inactive) | -5% (inactive) | 99% (active) | inactive | inactive | inactive | inactive
31 | COc1ccc2nc(-c3ccc(F)cc3)cc([C@@H](O)[C@@H]3C[C@@H]4CCN3CC4C=NO)c2c1 (stereo partly drawn) | 94% (active) | 14% (inactive) | -2% (inactive) | 100% (active) | inactive | inactive | inactive | inactive
32 | COC(=O)c1ccc(CC(C)NCC(O)c2cccc(Oc3cccc(C(F)(F)F)c3)c2)cc1 (stereo not drawn) | 73% (active) | 19% (inactive) | 2% (inactive) | 91% (active) | inactive | inactive | inactive | inactive
33 | Cc1[nH]c2ccccc2c1C1=CCN(CCCCC2(C)C(=O)Nc3ccccc32)CC1 (stereo not drawn) | 89% (active) | 8% (inactive) | -4% (inactive) | 94% (active) | inactive | inactive | inactive | inactive
34 | O=C(/C=C/c1ccc(Cl)c(Cl)c1)NC1CCC(CN2CCC(c3c[nH]c4ccccc34)CC2)CC1 (stereo not drawn) | 85% (active) | 27% (inactive) | 5% (inactive) | 101% (active) | inactive | inactive | inactive | inactive
35 | CC(C)CNCc1cccc(-c2ccc(CN(C(=O)Nc3ccccc3)C3CCN(Cc4ccccc4)CC3)cc2)c1 | 61% (active) | 41% (inactive) | -2% (inactive) | 101% (active) | inactive | inactive | inactive | inactive
36 | FC(F)(F)c1ccc(NC(=S)N2CCC(CN3CCC(c4c[nH]c5ccccc45)CC3)CC2)cc1 | 45% (inactive) | 35% (inactive) | -6% (inactive) | 100% (active) | inactive | inactive | inactive | inactive
